Data on four molecules can be found in PubChem BioAssay.

Test [1] deals with Wnt5a (protein binding on small-molecule microarray). In words: Wnt5a binders on small-molecule microarray, primary screen, biophysical, 635/667 nm fluorescence (AID 1142).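 Also: fluorescence read at 667 nm with signal to noise per printed feature.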 To be noted: 635 nm fluorescence, higher = more signal.
Test [2] can be described thus: cell viability in Huh7 cells, primary screen, cytotoxicity control for HCV replication inhibitor project, CellTiter-Glo luminescence, basal, 48 h (AID 1143).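 Also: Huh7 hepatoma cells carrying a hepatitis C replication reporter with no stimulus; test concentration not given here.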 To be noted: Huh7 HCV replicon, higher = more signal, called active from +8 up or from −8 down. (In general: ATP-based viability assays read luminescence as a measure of living cells.)
Test [3] in a line: P. aeruginosa biofilm formation inhibitors, primary screen, PAO1 strain, BacTiter-Glo luminescence, LB-PBS (AID 1144). Particulars: 12 h, higher = more signal.
Test [4] can be described thus: CREB reporter modulators without forskolin, primary screen, cell-based, PC12, CRE-LacZ reporter, unstimulated (AID 1145). Particulars: no forskolin, luminescence, 4.5 h, higher = more signal, called active from +8 up or from −8 down.
Test [5] can be described thus: CREB reporter modulators under forskolin, primary screen, cell-based, PC12, CRE-LacZ reporter, forskolin-stimulated (AID 1146).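 Also: PC12 cells with 6xCRE LacZ reporter stimulated by forskolin 10 µM; beta-galactosidase reporter signal reflecting CREB driven transcription.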 To be noted: luminescence, 4.5 h, higher = more signal, called active from +8 up or from −8 down.
The target of test [6] is Streptavidin (Streptomyces avidinii) (UniProt P22629). In words: streptavidin binders on small-molecule microarray, primary screen, artefact control for SMM compound annotation, biophysical, 635/667 nm fluorescence (AID 1147).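 Also: signal reflects streptavidin binding to arrayed compounds as a control protein.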 To be noted: streptavidin binding, higher = more signal.
Test [7] can be described thus: small-molecule binders of probe aInhba, primary screen, biochemical, small-molecule microarray, 635/667 nm fluorescence (AID 1148).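 Also: score merges 667nm spot fluorescence with signal-to-noise for antibody binding to printed compounds.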 Particulars: higher = more signal.
Test [8] addresses Torsin-1A (Homo sapiens) (UniProt O14656). As to the kind of experiment: torsin A binders from cell lysate, primary screen, small-molecule microarray, wild-type, 635/667 nm (AID 1149). Particulars: COS7 hTOR1A-WT lysate, 635 nm fluorescence, higher = more signal.
Test [9] shares this target. As to the kind of experiment: small-molecule binders of mutant TOR1A in lysate, primary screen, cell lysate, small-molecule microarray, COS7 lysate, 635/667 nm fluorescence (AID 1150).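 Also: score pools 667 nm emission and signal to noise measuring lysate protein binding.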 Particulars: COS7 hTOR1A mutant lysate, 635 nm fluorescence, higher = more signal.
Test [10] deals with Sonic hedgehog protein (Shh). As to the kind of experiment: small-molecule binders of Shh protein, primary screen, biochemical, small-molecule microarray, 635/667 nm fluorescence (AID 1151).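 Also: Shh protein binding to compounds spotted on small-molecule microarray slides; score combines spot fluorescence intensity with signal-to-noise across triplicate slides.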 To be noted: small-molecule microarray binding, 635 nm fluorescence; higher = more signal.
Test [11] can be described thus: E. coli DRC41 culture turbidity changes, primary screen, E. coli filamentation inducer project, strain DRC41, OD650, 48 h (AID 1152).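 Also: E. coli MC1000 strain DRC41 lacking acrAB efflux pump and sulA.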 To be noted: E. coli DRC41 (acrAB sulA), higher = more signal, called active from +8 up or from −8 down.
Test [12] in a line: small-molecule binders of probe aLefty1, primary screen, biochemical, small-molecule microarray, 635/667 nm fluorescence (AID 1153).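 Also: score merges spot fluorescence with signal-to-noise ratio from the scanned slide images.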 Particulars: higher = more signal.
Test [13] can be described thus: PSAC antagonists in infected red cells, primary screen, cell-based, P. falciparum Indochina, OD700, 1 h (AID 1154). To be noted: P. falciparum Indochina infected RBC osmotic lysis, higher = more signal, called active from +8 up or from −8 down.
A short description of test [14]: PSAC antagonists in infected red cells, primary screen, cell-based, P. falciparum Indochina, OD700, 2 h (AID 1155).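 Also: lysis reports solute entry through the parasite surface anion channel PSAC; channel blockers reduce lysis of infected cells.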 To be noted: P. falciparum Indochina infected erythrocytes, osmotic lysis OD700; higher = more signal, called active from +8 up or from −8 down.
Test [15] can be described thus: osmotic lysis modulators in infected erythrocytes, primary screen, PSAC antagonist project, cell-based, P. falciparum Indochina, OD700, 3 h (AID 1156). To be noted: higher = more signal, called active from +8 up or from −8 down.
The nature of test [16]: PSAC antagonists in infected red cells, primary screen, cell-based, P. falciparum Indochina, OD700, 18 h (AID 1157). Particulars: P. falciparum Indochina infected erythrocytes, osmotic lysis OD700, 18 h; higher = more signal, called active from +8 up or from −8 down.
A short description of test [17]: modulators of S6 phosphorylation in cells, primary screen, cell-based, A549, cytoblot, luminescence, serum-stimulated (AID 1158).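 Also: serum-stimulated A549 lung adenocarcinoma cells; signal is phosphorylated S6 detected by cytoblot immunostaining with HRP secondary.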 Particulars: A549 phospho-S6 cytoblot, 5 h, higher = more signal.
For test [18], the target named is NADPH oxidase 2 (Homo sapiens) (UniProt P04839). As to the kind of experiment: NOX2-dependent H2O2 signal modulators, primary screen, NOX inhibitor project, cell-based, HEK293-NOX2, PMA-stimulated, Amplex Red fluorescence (AID 1159). Also: test concentration not given here. To be noted: 45 min, higher = more signal, called active from +8 up or from −8 down.
Test [19] addresses NADPH oxidase 4 (Homo sapiens) (UniProt Q9NPH5). In words: NOX4-dependent H2O2 signal modulators, primary screen, NOX inhibitor project, cell-based, HEK293-NOX4, tetracycline-induced, Amplex Red fluorescence (AID 1160). To be noted: 45 min, higher = more signal, called active from +8 up or from −8 down.
The target in test [20] is NADPH oxidase 5 (Homo sapiens) (UniProt Q96PH1). In words: NOX5-dependent H2O2 signal modulators, primary screen, NOX inhibitor project, cell-based, HEK293-NOX5, Amplex Red fluorescence (AID 1161). Particulars: HEK293-NOX5, ionomycin, 45 min, higher = more signal.

Structures are written as SMILES. The source made the active and inactive calls. Unless noted, no rule for the calls is given here.

Sequence of NADPH oxidase 2 (Homo sapiens) (P04839 whole entry, looked up): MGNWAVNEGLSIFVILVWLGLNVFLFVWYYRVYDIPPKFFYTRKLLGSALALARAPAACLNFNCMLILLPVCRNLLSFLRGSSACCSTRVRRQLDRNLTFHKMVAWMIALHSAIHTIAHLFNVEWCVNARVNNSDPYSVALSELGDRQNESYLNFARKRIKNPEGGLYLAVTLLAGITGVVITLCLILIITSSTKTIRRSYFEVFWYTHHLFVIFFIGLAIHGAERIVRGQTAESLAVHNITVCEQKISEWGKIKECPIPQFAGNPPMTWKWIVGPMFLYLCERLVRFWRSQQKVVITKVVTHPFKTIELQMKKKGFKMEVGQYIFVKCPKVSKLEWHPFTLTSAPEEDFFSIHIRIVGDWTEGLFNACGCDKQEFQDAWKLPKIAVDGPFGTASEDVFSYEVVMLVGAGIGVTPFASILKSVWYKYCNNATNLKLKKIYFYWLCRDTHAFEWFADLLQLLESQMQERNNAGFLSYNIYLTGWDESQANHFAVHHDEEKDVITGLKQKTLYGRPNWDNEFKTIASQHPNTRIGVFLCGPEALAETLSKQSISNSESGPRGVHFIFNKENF
Sequence of NADPH oxidase 4 (Homo sapiens) (Q9NPH5 whole entry, looked up): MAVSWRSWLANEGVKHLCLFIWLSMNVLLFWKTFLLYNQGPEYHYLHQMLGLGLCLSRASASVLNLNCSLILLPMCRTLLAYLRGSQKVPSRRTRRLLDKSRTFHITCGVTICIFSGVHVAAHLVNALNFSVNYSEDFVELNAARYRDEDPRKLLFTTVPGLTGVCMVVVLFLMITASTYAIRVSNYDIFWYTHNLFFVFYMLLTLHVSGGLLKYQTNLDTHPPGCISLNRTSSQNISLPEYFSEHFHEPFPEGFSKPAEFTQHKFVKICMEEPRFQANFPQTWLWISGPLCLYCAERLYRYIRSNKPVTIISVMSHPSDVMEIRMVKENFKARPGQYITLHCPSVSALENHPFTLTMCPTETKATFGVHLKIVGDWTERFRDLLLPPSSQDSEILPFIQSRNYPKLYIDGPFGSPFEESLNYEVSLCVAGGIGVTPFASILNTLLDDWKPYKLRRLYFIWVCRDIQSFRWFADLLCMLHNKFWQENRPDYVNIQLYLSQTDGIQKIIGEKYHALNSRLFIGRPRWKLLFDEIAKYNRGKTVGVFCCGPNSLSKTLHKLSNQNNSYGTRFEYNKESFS
Sequence of Torsin-1A (Homo sapiens) (O14656 whole entry, looked up): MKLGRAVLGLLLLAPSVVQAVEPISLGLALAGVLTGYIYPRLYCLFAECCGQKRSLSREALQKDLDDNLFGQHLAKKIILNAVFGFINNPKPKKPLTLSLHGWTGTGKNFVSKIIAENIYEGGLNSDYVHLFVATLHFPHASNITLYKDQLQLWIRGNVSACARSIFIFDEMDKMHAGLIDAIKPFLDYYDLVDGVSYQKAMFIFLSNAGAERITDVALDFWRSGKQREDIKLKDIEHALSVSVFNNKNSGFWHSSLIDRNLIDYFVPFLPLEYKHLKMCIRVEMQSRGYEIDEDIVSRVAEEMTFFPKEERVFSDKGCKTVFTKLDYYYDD
Sequence of Streptavidin (Streptomyces avidinii) (P22629 whole entry, looked up): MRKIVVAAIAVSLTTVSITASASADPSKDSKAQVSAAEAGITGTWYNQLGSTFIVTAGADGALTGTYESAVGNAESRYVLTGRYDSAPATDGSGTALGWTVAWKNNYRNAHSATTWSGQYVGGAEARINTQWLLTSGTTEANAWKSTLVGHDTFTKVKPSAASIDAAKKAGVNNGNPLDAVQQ
Sequence of NADPH oxidase 5 (Homo sapiens) (Q96PH1 whole entry, looked up): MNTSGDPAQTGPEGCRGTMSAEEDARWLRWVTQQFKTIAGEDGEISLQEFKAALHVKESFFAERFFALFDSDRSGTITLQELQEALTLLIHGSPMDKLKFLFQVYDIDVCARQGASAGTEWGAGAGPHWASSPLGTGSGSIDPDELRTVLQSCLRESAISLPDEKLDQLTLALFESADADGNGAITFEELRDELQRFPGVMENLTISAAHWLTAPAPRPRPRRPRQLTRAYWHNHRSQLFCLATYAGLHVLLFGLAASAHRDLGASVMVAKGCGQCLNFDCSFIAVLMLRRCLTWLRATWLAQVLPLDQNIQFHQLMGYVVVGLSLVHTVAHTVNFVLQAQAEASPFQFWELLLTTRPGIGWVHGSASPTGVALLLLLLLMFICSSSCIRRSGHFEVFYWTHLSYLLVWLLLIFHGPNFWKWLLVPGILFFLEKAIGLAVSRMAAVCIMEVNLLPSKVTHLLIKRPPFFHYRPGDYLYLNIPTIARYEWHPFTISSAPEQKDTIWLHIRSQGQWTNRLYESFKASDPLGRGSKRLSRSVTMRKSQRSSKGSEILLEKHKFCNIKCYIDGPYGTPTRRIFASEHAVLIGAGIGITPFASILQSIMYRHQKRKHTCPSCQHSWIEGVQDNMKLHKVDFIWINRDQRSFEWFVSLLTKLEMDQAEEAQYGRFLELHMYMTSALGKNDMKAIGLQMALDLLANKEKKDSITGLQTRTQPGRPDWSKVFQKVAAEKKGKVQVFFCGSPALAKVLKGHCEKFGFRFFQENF

Take `COc1ccccc1CN1C(=O)c2ccccc2[C@](Cc2ccccc2I)(C(=O)O)[C@@H]1c1ccc(CO)cc1`: the composite z-score in test [1] came out at 0.638; in test [6], 1.09; in [7], 0.0753; with Torsin-1A (Homo sapiens) [8], 0.399; in the test with Torsin-1A (Homo sapiens) [9], 1.54; in test [10], 1.61. In test [12], this molecule gave a composite z-score of 0.0366. For the same molecule, the z-score in [2] was -1.03 (inactive); in test [3] it was 0.776 (inactive); in [4] it was 0.145 (inactive); in [5], -0.677 (inactive); in test [11], 1.03 (inactive); in test [13], 5.55 (inactive). Besides, the z-score is 1.09 (inactive) in test [14]; -0.0546 (inactive) in test [15]; 0.426 (inactive) in test [16]; -0.523 in test [17]; 1.03 (inactive) in test [18]; 0.616 (inactive) in [19]. The same molecule displayed a z-score in [20] of 0.646.
As to `C=C(C(=O)CC[C@H](OC(=O)c1ccccc1-c1ccccc1C(=O)O)c1cccc(OCCO)c1)C(C)C`, the composite z-score in test [1] is -0.103; in test [6] it was -0.186; in test [7] it was -0.0719; with Torsin-1A (Homo sapiens) [8] it was -0.492; with Torsin-1A (Homo sapiens) [9] it was -0.0541; in [10], 0.432. Also, the composite z-score in [12] is -0.328. For the same molecule, the z-score is -0.208 (inactive) in [2]; -0.125 (inactive) in [3]; 0.102 (inactive) in test [4]; 3.19 (inactive) in [5]; -0.567 (inactive) in [11]; 4.87 (inactive) in test [13]. The z-score in [14] is 0.857 (inactive); in [15], 2.06 (inactive); in test [16], 0.503 (inactive); in test [17], 0.0988; in [18], 1.49 (inactive); in [19] it was 0.361 (inactive). This molecule returned a z-score in test [20] of -1.48.
For the molecule `O=C(Cc1ccccc1)[C@H]1C2C=CCCC(c3ccccc3)=C2CN1Cc1ccccc1` (stereo not given in full), the composite z-score in test [1] was 0.0277; in test [6] it was -0.144; in test [7] it was -0.0494; in the test with Torsin-1A (Homo sapiens) [8] it was 0.219; in the test with Torsin-1A (Homo sapiens) [9], -0.412; in test [10], 0.0701. This molecule also gave a composite z-score in [12] of -0.151. The z-score was -0.408 (inactive) in [2]; -0.886 (inactive) in test [3]; 4.3 (inactive) in [4]; -0.0521 (inactive) in test [5]; 2.46 (inactive) in [11]; 0.567 (inactive) in test [13]. The z-score in test [14] is 0.186 (inactive); in test [15] it was 0.879 (inactive); in [16], 0.06 (inactive); in test [17] it was -0.0984; in [18], -0.534 (inactive); in test [19], 0.773 (inactive). Also, in test [20], the z-score worked out at 1.13.
On to `CCN(CC)c1ccc(N2CC=CC34O[C@@H]5/C=C\CCCOC(=O)C5[C@H]3C(=O)N(C(C)CO)[C@@H]4C2=O)cc1` (stereo not given in full), for which the composite z-score is -0.367 in test [1]; -0.245 in [6]; -0.0986 in test [7]; -0.428 with Torsin-1A (Homo sapiens) [8]; -0.539 with Torsin-1A (Homo sapiens) [9]; 1.19 in test [10]. The molecule also yielded a composite z-score in [12] of -0.0814. The z-score was 0.307 (inactive) in [2]; -1.6 (inactive) in test [3]; 1.01 (inactive) in [4]; -0.695 (inactive) in test [5]; 1.56 (inactive) in [11]; 0.733 (inactive) in [13]. Also, the z-score in test [14] is -0.264 (inactive); in test [15], 1.33 (inactive); in test [16] it was -0.306 (inactive); in [17] it was 0.0073; in test [18], 0.275 (inactive); in test [19], -0.0723 (inactive). For the same molecule, the z-score in [20] is 0.83.
